MOR-DOR inv ag = inverse agonists of MOR-DOR heterodimerization, primary screen, cell-based, luminescence | AID 504357, 2011 | 340,000 compounds, 0.21% hits | inhibition, % at 9.3 µM | cell-based MOR-DOR heterodimer luminescence, inverse agonism | Mu-type opioid receptor (Homo sapiens) + Delta-type opioid receptor (Homo sapiens), …; in the data active = inhibition above about 22%, passing the limit was not always enough;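 note: 0% = cells with DMSO and 100% = wells without cells with DMSO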
Target sequence (P35372 whole entry, looked up): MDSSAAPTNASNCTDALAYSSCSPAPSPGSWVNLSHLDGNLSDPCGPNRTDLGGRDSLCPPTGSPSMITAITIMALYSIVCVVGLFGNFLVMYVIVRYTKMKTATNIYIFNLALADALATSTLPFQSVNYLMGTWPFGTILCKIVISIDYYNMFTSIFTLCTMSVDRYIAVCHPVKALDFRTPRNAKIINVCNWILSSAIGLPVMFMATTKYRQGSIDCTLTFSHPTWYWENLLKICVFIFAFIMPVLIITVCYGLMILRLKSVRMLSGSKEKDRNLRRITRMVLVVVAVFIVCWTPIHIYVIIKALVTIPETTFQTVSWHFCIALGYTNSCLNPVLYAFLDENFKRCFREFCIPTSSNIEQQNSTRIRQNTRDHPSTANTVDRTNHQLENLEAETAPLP
Target sequence (P41143 whole entry, looked up): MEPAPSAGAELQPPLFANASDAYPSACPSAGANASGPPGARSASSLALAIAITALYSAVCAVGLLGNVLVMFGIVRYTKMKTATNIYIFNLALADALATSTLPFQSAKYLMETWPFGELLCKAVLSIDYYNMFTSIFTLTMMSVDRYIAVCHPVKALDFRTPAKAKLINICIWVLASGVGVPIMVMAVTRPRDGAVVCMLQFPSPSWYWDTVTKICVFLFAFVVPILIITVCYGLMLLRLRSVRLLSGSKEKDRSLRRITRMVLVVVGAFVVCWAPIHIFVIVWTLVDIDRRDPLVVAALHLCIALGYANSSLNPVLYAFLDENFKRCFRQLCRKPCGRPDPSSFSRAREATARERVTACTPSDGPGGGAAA
HTR5A ag ctr = HTR5A agonists in luminescence cell assay, primary screen, counter-screen for OPRM1-OPRD1 heterodimer agonist project, full-deck HTS. 5-hydroxytryptamine receptor 5A (Homo sapiens), P47898. cell-based. activation, % at 9.3 µM. 340,000 compounds, 0.61% hits. AID 504692, 2011; in the data active = activation mostly above about 9.5%, no sharp cut-off; inactive = mostly below about 7.6%;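 note: 0% = cells with vehicle only and 100% = reference agonist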
HTR5A inv ag = HTR5A inverse agonists in luminescence cell assay, primary screen, counter-screen for OPRM1-OPRD1 heterodimer inverse agonist project, full-deck HTS; 340,000 compounds, 0.083% hits; 5-hydroxytryptamine receptor 5A (Homo sapiens), P47898; inhibition, % at 9.3 µM; HTR5A cell line, inverse agonism; in the data active = inhibition mostly above about 23%, no sharp cut-off; inactive = mostly below about 18%;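 note: 0% = cells with DMSO and 100% = no-cell wells with DMSO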
OPRM1-OPRD1 ag = agonists of OPRM1-OPRD1 heterodimerization, primary screen, cell-based, luminescence | 340,000 compounds, 0.3% hits | Mu-type opioid receptor (Homo sapiens) + Delta-type opioid receptor (Homo sapiens), … | activation, % at 9.3 µM | cells;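 note: 0% = vehicle-treated cells and 100% = reference agonist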
MOR-DOR ag conf = agonists of MOR-DOR heterodimerization, confirmation, cell-based, luminescence; shares compounds with OPRM1-OPRD1 ag; cells, luminescence complementation; activation, % at 9.3 µM; 830 compounds, 45% hits; AID 504904, 2011;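 note: 0% = vehicle-treated cells and 100% = reference agonist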
HTR5A ag ctr2 = HTR5A agonists in cells, counter-screen for OPRM1-OPRD1 heterodimer agonist project, cell-based, luminescence; shares compounds with OPRM1-OPRD1 ag; HTR5A agonist counterscreen; activation, % at 9.3 µM; 830 compounds, 8% hits; in the data active = activation above about 17%;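 note: 0% = vehicle-treated cells and 100% = reference agonist response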
The depositor's hits bear a star. Sampled rows, rich in hits. Any-hit rate of the full collection: about 1.1%. Cut-off read from the data, not from the text of the source, unless noted: active = activation above about 18%; inactive = the rest.

What do the screens show for `COC(=O)c1ccccc1NC(=O)c1ccc(Cn2cc(Cl)cn2)o1`?
MOR-DOR inv ag: -113; HTR5A ag ctr: -1; HTR5A inv ag: -12; OPRM1-OPRD1 ag: 19*; MOR-DOR ag conf: 11; HTR5A ag ctr2: 5

How did O=C(C[C@H]1C/C=C\C[C@H](NC(=O)OCC2c3ccccc3-c3ccccc32)C(=O)O[C@H](c2ccccc2)CNC1=O)N[C@H](CO)Cc1ccccc1 do in these assays?
MOR-DOR inv ag: inactive; HTR5A ag ctr: 21*; HTR5A inv ag: -144; OPRM1-OPRD1 ag: 239*; MOR-DOR ag conf: 7; HTR5A ag ctr2: 12

How did O=C(Nc1ccc2c(c1)C(=O)N(c1ccccc1)C2=O)c1cccs1 do in these assays?
MOR-DOR inv ag: -91; HTR5A ag ctr: 6; HTR5A inv ag: -23; OPRM1-OPRD1 ag: 18*; MOR-DOR ag conf: 17; HTR5A ag ctr2: 9

What do the screens show for `O=C(N/N=C/c1cccnc1)c1ccccc1OCc1ccc(Br)cc1`?
MOR-DOR inv ag: -126; HTR5A ag ctr: -3; HTR5A inv ag: 8; OPRM1-OPRD1 ag: 24*; MOR-DOR ag conf: 14; HTR5A ag ctr2: 5

What do the screens show for `Cn1cnc([N+](=O)[O-])c1S(=O)(=O)Nc1ccccc1`?
MOR-DOR inv ag: 17; HTR5A ag ctr: 0; HTR5A inv ag: -1; OPRM1-OPRD1 ag: -3

What do the screens show for `CCOC(=O)c1sc(NNC(=O)c2ccc(C)cc2)nc1C`?
MOR-DOR inv ag: 2; HTR5A ag ctr: 0; HTR5A inv ag: -16; OPRM1-OPRD1 ag: 0

Results for Cc1ccc(CC(=O)Nc2ccc(S(=O)(=O)Nc3ncccn3)cc2)cc1 ?
MOR-DOR inv ag: -2; HTR5A ag ctr: 0; HTR5A inv ag: -22; OPRM1-OPRD1 ag: 0

Results for COc1ccc(N(C)S(=O)(=O)c2ccc(Cl)c(C(=O)NCC(C)(C)N3CCOCC3)c2)cc1 ?
MOR-DOR inv ag: 0; HTR5A ag ctr: -10; HTR5A inv ag: 24; OPRM1-OPRD1 ag: 0

What do the screens show for `Cc1ccc(NC(=O)CSc2nnc(-c3ccc(S(=O)(=O)N4CCCC4)cc3)o2)cc1C`?
MOR-DOR inv ag: 4; HTR5A ag ctr: 0; HTR5A inv ag: -36; OPRM1-OPRD1 ag: -1

What do the screens show for `O=C(NCC(c1ccc(F)cc1)N1CCOCC1)c1ccc([N+](=O)[O-])o1` (stereo not given)?
MOR-DOR inv ag: -10; HTR5A ag ctr: 6; HTR5A inv ag: -26; OPRM1-OPRD1 ag: 2

What do the screens show for `CCOC(=O)C1(CC2CCCCO2)CCN(Cc2cc(F)ccc2-n2cccn2)CC1` (stereo not given)?
MOR-DOR inv ag: -298; HTR5A ag ctr: -4; HTR5A inv ag: 0; OPRM1-OPRD1 ag: 61*; MOR-DOR ag conf: 66*; HTR5A ag ctr2: 2

Results for COc1ccc(C(CNc2ncnc3sc(C)c(C)c23)N(C)C)cc1 (stereo not given) ?
MOR-DOR inv ag: inactive; HTR5A ag ctr: 0; HTR5A inv ag: -1; OPRM1-OPRD1 ag: 102*; MOR-DOR ag conf: 68*; HTR5A ag ctr2: -3

Results for CC1CC(C)CN(c2ncc3c(n2)CC(c2ccccc2Cl)CC3=O)C1 (stereo not given) ?
MOR-DOR inv ag: 13; HTR5A ag ctr: 2; HTR5A inv ag: -33; OPRM1-OPRD1 ag: -2

How did C[C@H](CO)N1C[C@H](C)[C@@H](CN(C)S(=O)(=O)c2cn(C)cn2)Oc2ccc(NC(=O)C3CCCCC3)cc2C1=O do in these assays?
MOR-DOR inv ag: 14; HTR5A ag ctr: -1; HTR5A inv ag: 4; OPRM1-OPRD1 ag: -3

Results for COCC1CCN(Cc2cn(-c3ccccc3F)nc2-c2cc(C)sc2C)CC1 ?
MOR-DOR inv ag: -216; HTR5A ag ctr: -1; HTR5A inv ag: -12; OPRM1-OPRD1 ag: 42*; MOR-DOR ag conf: 55*; HTR5A ag ctr2: 5

What do the screens show for `O=C(CSc1nnc(C2CC2)n1Cc1ccccc1)N1CCNC1=O`?
MOR-DOR inv ag: 12; HTR5A ag ctr: 5; HTR5A inv ag: -19; OPRM1-OPRD1 ag: -2

How did Cc1ccc(-c2nnc3c(C(F)(F)F)nc4ccccc4n23)cc1 do in these assays?
MOR-DOR inv ag: 20; HTR5A ag ctr: 2; HTR5A inv ag: -5; OPRM1-OPRD1 ag: -4

How did NC(=O)c1nnsc1-c1ccco1 do in these assays?
MOR-DOR inv ag: 11; HTR5A ag ctr: -1; HTR5A inv ag: 3; OPRM1-OPRD1 ag: -2

What do the screens show for `Cc1ccc(C)c(NC(=S)NCC(c2ccccc2)N(C)C)c1` (stereo not given)?
MOR-DOR inv ag: inactive; HTR5A ag ctr: 2; HTR5A inv ag: -6; OPRM1-OPRD1 ag: 265*; MOR-DOR ag conf: 361*; HTR5A ag ctr2: -2

What do the screens show for `COc1ccccc1NC(=O)c1sc2nc(C)cc(C)c2c1N`?
MOR-DOR inv ag: -121; HTR5A ag ctr: 4; HTR5A inv ag: -9; OPRM1-OPRD1 ag: 24*; MOR-DOR ag conf: 108*; HTR5A ag ctr2: 1

What do the screens show for `CC1CN=C(NC(=O)c2cccc([N+](=O)[O-])c2)S1` (stereo not given)?
MOR-DOR inv ag: -18; HTR5A ag ctr: -2; HTR5A inv ag: 6; OPRM1-OPRD1 ag: 4

How did CCc1cc2c(C)ccc(C)c2nc1SCC(=O)Nc1cc(C)on1 do in these assays?
MOR-DOR inv ag: 8; HTR5A ag ctr: 0; HTR5A inv ag: 14; OPRM1-OPRD1 ag: -1

How did COc1cccc(N2CCN(c3ncnc4c3[nH]c3ccc(F)cc34)CC2C)c1 (stereo not given) do in these assays?
MOR-DOR inv ag: -256; HTR5A ag ctr: 15*; HTR5A inv ag: -25; OPRM1-OPRD1 ag: 43*; MOR-DOR ag conf: -4; HTR5A ag ctr2: -8

What do the screens show for `O=C1NC(=Nc2ccccc2)S/C1=C\c1ccccc1`?
MOR-DOR inv ag: -122; HTR5A ag ctr: -2; HTR5A inv ag: 12; OPRM1-OPRD1 ag: 24*; MOR-DOR ag conf: 0; HTR5A ag ctr2: 6

What do the screens show for `Cc1cc(/C=C2/C(=O)NN(c3ccccc3)C2=O)c(C)n1-c1cccc(O)c1`?
MOR-DOR inv ag: -143; HTR5A ag ctr: 1; HTR5A inv ag: -1; OPRM1-OPRD1 ag: 20*; MOR-DOR ag conf: -1; HTR5A ag ctr2: -3

What do the screens show for `O=C(NC1CCCCC1)C(c1cccnc1)N(C(=O)c1csnn1)c1ccccc1` (stereo not given)?
MOR-DOR inv ag: 15; HTR5A ag ctr: 1; HTR5A inv ag: 0; OPRM1-OPRD1 ag: -2

What do the screens show for `CC(C)c1ccc(NC(=O)CC2Oc3ccccc3NC2=O)cc1` (stereo not given)?
MOR-DOR inv ag: 6; HTR5A ag ctr: -1; HTR5A inv ag: 3; OPRM1-OPRD1 ag: -1

High-throughput results as filed in PubChem.
